Screening results (PubChem BioAssay)
The full list was thinned out, with hits kept by preference.
HT1080NT lethal: kills 2HG-producing HT-1080-NT fibrosarcoma cells; HT-1080-NT fibrosarcoma viability, CellTiter-Glo ATP luminescence, 48 h; Potency, µM (titrated, usually from 46.1 µM), usual class: cytotoxic; 360,000 compounds, 1.6% hits;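 also: NT is the 2HG producing partner of a matched IDH1 knockdown line; nearly all actives have a fitted effect of over 55% in size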
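A 48-hour cytotoxicity screen used HT-1080-NT cells plated 2 hours before compound delivery. ATP-based CellTiter-Glo luminescence measured viability, normalized to DMSO and no-cell controls.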
HT1080 IDH1KD tx: toxicity to HT-1080 IDH1 knockdown cells (counter line). 360,000 compounds, 2% hits. HT-1080 IDH1 knockdown viability, ATP luminescence, 48 h. Potency, µM (series often up to 46.1 µM), most hits filed as cytotoxic. AID 686971
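In this qHTS, HT-1080 cells depleted of IDH1 are exposed for 48 h at 37 °C to compound titrations. Toxicity is scored from CellTiter-Glo luminescence, with DMSO as full viability and medium alone as none.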
IL-1B inflam inh: blocks inflammasome-driven IL-1 beta release; THP-1 LPS/ATP IL-1B secretion, AlphaLISA, 16 h; hits give low values; activity change, % at 57.5 µM; 360,000 compounds, 4.7% hits; AID 743279; in the data active = activity change below about -50%; inconclusive = mostly about -30% to -49%
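THP-1 cells pretreated 1 hr with compounds (up to 57.5 uM final), then stimulated with LPS (250 ng/mL final) plus ATP (1.25 mM final); secreted IL-1B measured by AlphaLISA after 16 hr, decreased signal indicating inhibition.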
TDP1 cell noCPT: qHTS for Inhibitors of human tyrosyl-DNA phosphodiesterase 1 (TDP1): qHTS in cells in absence of CPT | DT40 Tdp1-/- hTDP1 cells, no CPT, ATP luminescence, 48 h | Potency, µM (series often up to 46.2 µM), hits mostly inhibitors | 420,000 compounds, 15% hits | AID 686978, 2013; also: nearly all actives have a fitted effect of over 55% in size
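Growth of hTDP1-complemented DT40 Tdp1-knockout cells is measured by ATP luminescence after at least 48 hr compound exposure at 37 °C, with DMSO substituting for the 20 nM CPT used in the parallel screen.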
ALOX12 inh: ALOX12 (human) lipoxygenase inhibition; P18054; purified 12hLO, xylenol orange hydroperoxide absorbance; Potency, µM (series often up to 108 µM), usual class: inhibitors; 580,000 compounds, 1.1% hits; AID 1671190
Target sequence (P18054 whole entry, looked up): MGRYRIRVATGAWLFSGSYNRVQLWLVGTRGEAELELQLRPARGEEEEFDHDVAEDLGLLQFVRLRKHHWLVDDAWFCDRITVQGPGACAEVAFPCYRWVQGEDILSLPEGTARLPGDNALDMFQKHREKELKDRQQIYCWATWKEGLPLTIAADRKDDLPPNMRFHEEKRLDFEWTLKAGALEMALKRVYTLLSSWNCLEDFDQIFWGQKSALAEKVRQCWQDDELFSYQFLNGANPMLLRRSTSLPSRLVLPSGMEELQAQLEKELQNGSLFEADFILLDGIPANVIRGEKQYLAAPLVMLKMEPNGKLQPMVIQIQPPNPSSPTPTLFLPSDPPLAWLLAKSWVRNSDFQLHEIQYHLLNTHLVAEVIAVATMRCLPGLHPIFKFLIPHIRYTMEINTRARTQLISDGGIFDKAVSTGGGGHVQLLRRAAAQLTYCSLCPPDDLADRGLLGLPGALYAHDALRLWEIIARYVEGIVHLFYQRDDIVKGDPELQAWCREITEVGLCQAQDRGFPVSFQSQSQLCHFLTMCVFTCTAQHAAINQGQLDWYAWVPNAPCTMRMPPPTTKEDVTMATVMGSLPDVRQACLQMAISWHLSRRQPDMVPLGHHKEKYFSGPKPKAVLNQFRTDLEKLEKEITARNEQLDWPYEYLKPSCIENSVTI
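Hydroperoxide product was detected by ferrous iron/xylenol orange as the 573 to 405 nm absorbance ratio. Arachidonic acid at 40 uM (final) was turned over for 30 min at room temperature by 150 nM human 12hLO, pH 7.0 Hepes buffer, after 15 min compound preincubation.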
TDP1 cell CPT: growth inhibition of DT40 Tdp1-/-;hTDP1 cells with camptothecin (screen for TDP1 inhibitors). chicken DT40 Tdp1-/-;hTDP1 cells + 20 nM CPT, ATP luminescence, 48 h. Potency, µM (doses to about 46.2 µM), usual class: inhibitors. 420,000 compounds, 12% hits. AID 686979; also: nearly all actives have a fitted effect of over 55% in size
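Chicken DT40 Tdp1-/- cells complemented with human TDP1, 400 cells/well, exposed to compounds plus 20 nM camptothecin for at least 48 h at 37 C; viability read as ATP content by CellTiter-Glo luminescence.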
Numbers stand for hits; - = inactive; ? = inconclusive; . = no result given. Unless noted, calls follow the shape of the dose curve; as a rule, active = well fitted curve in the direction sought with a large enough effect; inconclusive = small, poorly fitted or top-dose-only effect, or another doubt; inactive = no such curve, though single readings can be large; an effect the other way counts as inactive or inconclusive.

SMILES | HT1080NT lethal | HT1080 IDH1KD tx | IL-1B inflam inh | TDP1 cell noCPT | ALOX12 inh | TDP1 cell CPT
CCOCCCNC(=O)CCl | . | . | . | . | - | .
Cc1nc2ccc(Cl)cc2c(=O)n1-c1ccccc1Cl | - | - | - | - | - | -
COc1cccc(CC(=O)N2[C@H]3CC[C@@H]2c2cnc(-c4ccccc4)nc2C3)c1 | . | . | . | . | - | .
COc1ncc(-c2cc3c(cc2OC)C2(CCN(C(C)=O)CC2)C(=O)N3)cn1 | . | . | . | . | - | .
O=C(COc1ccc(F)cc1)N1CCN(CCc2ccncc2)CC1 | . | . | . | . | - | .
O=C(Nc1ccc2n(c1=O)C[C@H]1C[C@@H]2CN(C(=O)c2ccccn2)C1)c1ccccc1 | . | . | . | . | - | .
O=C(c1ccco1)N1[C@H]2CC[C@@H]1c1cnc(-c3ccc(F)cc3)nc1C2 | . | . | . | . | - | .
O=C(c1ccc2c(c1)N(Cc1ccc(F)cc1)CCS2)N1CCC2(CC1)OCCO2 | - | - | -65 | ? | - | ?
Cc1nc2ccccc2c(=O)n1-c1ccccc1Cl | . | . | . | 24µM | . | ?
NCCc1cccs1 | . | . | . | . | - | .
CC(C)(C)n1nnnc1C(C1CC1)N1CCC2(CC1)C(=O)NCN2c1ccccc1 (configuration not stated) | - | - | - | 16.4µM | ? | ?
CCCCn1nnnc1C(c1cccc2ccccc12)N1CCC2(CC1)C(=O)NCN2c1ccccc1 (configuration not stated) | ? | ? | . | ? | - | ?
Cc1cccc(C)c1-n1nnnc1C(C1CC1)N1CCC2(CC1)C(=O)NCN2c1ccccc1 (configuration not stated) | ? | ? | - | 14.6µM | - | 16.4µM
CSCC[C@@H](NC(=O)[C@@H](Cc1ccccc1)NC(=O)CNC(=O)CNC(=O)[C@@H](N)Cc1ccc(O)cc1)C(=O)O | . | . | . | . | - | .
COc1ccc(N2CCN(C(=O)c3cc(=O)[nH]c4ccccc34)CC2)cc1 | - | - | - | ? | - | -
Cc1cc(OC(=O)CCNC(=O)OC(C)(C)C)c2c3c(c(=O)oc2c1)CCC3 | - | - | - | 21µM | - | ?
CCCCCCCCCC[N+](C)(C)CCCCCCCCCC | . | . | . | 0.94µM | . | 1.3µM
COc1ccccc1-n1c(-c2ccc(C)cc2)nc2ccccc2c1=O | - | - | - | 12µM | - | ?
O=C1NCN(c2ccccc2)C12CCN(C(c1ccnc3ccccc13)c1nnnn1Cc1ccccc1)CC2 (configuration not stated) | ? | - | -51 | ? | - | ?
O=C1NCN(c2ccccc2)C12CCN(C(c1ccccc1)c1nnnn1C1CCCC1)CC2 (configuration not stated) | - | - | ? | ? | ? | ?
CC(C)(C)n1nnnc1C(c1ccnc2ccccc12)N1CCC2(CC1)C(=O)NCN2c1ccccc1 (configuration not stated) | - | - | - | ? | ? | ?
CN(Cc1ccccc1)C[C@H]1CN2CC[C@H]1C[C@@H]2CNC(=O)Nc1ccccc1 | . | . | . | . | - | .
Cc1ccccc1-c1ccc2c(c1)C1c3c(-c4ccccc4)nnn3-c3ccccc3C(=O)N1CC2 (configuration not stated) | - | - | - | 29µM | ? | 21µM
CCCCn1nnnc1C(CCSC)N1CCC2(CC1)C(=O)NCN2c1ccccc1 (configuration not stated) | - | - | - | ? | - | 23µM
CCC(CC)c1cc([C@H]2CN3CC[C@H]2C[C@@H]3CNC(=O)COc2ccccc2)nc(-c2ccncc2)n1 | . | . | . | . | - | .
O=C(NC1CCCCC1)[C@H]1CN2CC[C@H]1C[C@@H]2Cn1cc(-c2ccccc2)nn1 | . | . | . | . | - | .
Cc1ncc2c(n1)C[C@@H]1CC[C@H]2N1C(=O)Cc1ccccc1 | . | . | . | . | - | .
